# Laboratory results as given in PubChem BioAssay.
# Calls of active or inactive are those of the source. Unless noted, no rule for the calls is given here.
# Tests used:
# [1] = test system: Wnt5a (protein binding on small-molecule microarray); test: Wnt5a binders on small-molecule microarray, primary screen, biophysical, 635/667 nm fluorescence (AID 1142); conditions: 635 nm fluorescence, higher = more signal;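 also: fluorescence read at 667 nm with signal to noise per printed feature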
# [2] = cell viability in Huh7 cells, primary screen, cytotoxicity control for HCV replication inhibitor project, CellTiter-Glo luminescence, basal, 48 h (AID 1143); conditions: Huh7 HCV replicon, higher = more signal, called active from +8 up or from −8 down;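 also: Huh7 hepatoma cells carrying a hepatitis C replication reporter with no stimulus; test concentration not given here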
# [3] = P. aeruginosa biofilm formation inhibitors, primary screen, PAO1 strain, BacTiter-Glo luminescence, LB-PBS (AID 1144); conditions: 12 h, higher = more signal
# [4] = CREB reporter modulators without forskolin, primary screen, cell-based, PC12, CRE-LacZ reporter, unstimulated (AID 1145); conditions: no forskolin, luminescence, 4.5 h, higher = more signal, called active from +8 up or from −8 down
# [5] = CREB reporter modulators under forskolin, primary screen, cell-based, PC12, CRE-LacZ reporter, forskolin-stimulated (AID 1146); conditions: luminescence, 4.5 h, higher = more signal, called active from +8 up or from −8 down;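 also: PC12 cells with 6xCRE LacZ reporter stimulated by forskolin 10 µM; beta-galactosidase reporter signal reflecting CREB driven transcription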
# [6] = target: Streptavidin (Streptomyces avidinii) (UniProt P22629); test: streptavidin binders on small-molecule microarray, primary screen, artefact control for SMM compound annotation, biophysical, 635/667 nm fluorescence (AID 1147); conditions: streptavidin binding, higher = more signal;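 also: signal reflects streptavidin binding to arrayed compounds as a control protein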
# [7] = small-molecule binders of probe aInhba, primary screen, biochemical, small-molecule microarray, 635/667 nm fluorescence (AID 1148); conditions: higher = more signal;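 also: score merges 667nm spot fluorescence with signal-to-noise for antibody binding to printed compounds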
# Torsin-1A (Homo sapiens) [8] = target: Torsin-1A (Homo sapiens) (UniProt O14656); test: torsin A binders from cell lysate, primary screen, small-molecule microarray, wild-type, 635/667 nm (AID 1149); conditions: COS7 hTOR1A-WT lysate, 635 nm fluorescence, higher = more signal
# Torsin-1A (Homo sapiens) [9] = target: Torsin-1A (Homo sapiens) (UniProt O14656); test: small-molecule binders of mutant TOR1A in lysate, primary screen, cell lysate, small-molecule microarray, COS7 lysate, 635/667 nm fluorescence (AID 1150); conditions: COS7 hTOR1A mutant lysate, 635 nm fluorescence, higher = more signal;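 also: score pools 667 nm emission and signal to noise measuring lysate protein binding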
# [10] = test system: Sonic hedgehog protein (Shh); test: small-molecule binders of Shh protein, primary screen, biochemical, small-molecule microarray, 635/667 nm fluorescence (AID 1151); conditions: small-molecule microarray binding, 635 nm fluorescence; higher = more signal;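 also: Shh protein binding to compounds spotted on small-molecule microarray slides; score combines spot fluorescence intensity with signal-to-noise across triplicate slides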
# [11] = E. coli DRC41 culture turbidity changes, primary screen, E. coli filamentation inducer project, strain DRC41, OD650, 48 h (AID 1152);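 also: E. coli MC1000 strain DRC41 lacking acrAB efflux pump and sulA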; conditions: E. coli DRC41 (acrAB sulA), higher = more signal, called active from +8 up or from −8 down
# [12] = small-molecule binders of probe aLefty1, primary screen, biochemical, small-molecule microarray, 635/667 nm fluorescence (AID 1153); conditions: higher = more signal;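 also: score merges spot fluorescence with signal-to-noise ratio from the scanned slide images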
# [13] = PSAC antagonists in infected red cells, primary screen, cell-based, P. falciparum Indochina, OD700, 1 h (AID 1154); conditions: P. falciparum Indochina infected RBC osmotic lysis, higher = more signal, called active from +8 up or from −8 down
# [14] = PSAC antagonists in infected red cells, primary screen, cell-based, P. falciparum Indochina, OD700, 2 h (AID 1155);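 also: lysis reports solute entry through the parasite surface anion channel PSAC; channel blockers reduce lysis of infected cells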; conditions: P. falciparum Indochina infected erythrocytes, osmotic lysis OD700; higher = more signal, called active from +8 up or from −8 down
# [15] = osmotic lysis modulators in infected erythrocytes, primary screen, PSAC antagonist project, cell-based, P. falciparum Indochina, OD700, 3 h (AID 1156); conditions: higher = more signal, called active from +8 up or from −8 down
# [16] = PSAC antagonists in infected red cells, primary screen, cell-based, P. falciparum Indochina, OD700, 18 h (AID 1157); conditions: P. falciparum Indochina infected erythrocytes, osmotic lysis OD700, 18 h; higher = more signal, called active from +8 up or from −8 down
# [17] = modulators of S6 phosphorylation in cells, primary screen, cell-based, A549, cytoblot, luminescence, serum-stimulated (AID 1158); conditions: A549 phospho-S6 cytoblot, 5 h, higher = more signal;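 also: serum-stimulated A549 lung adenocarcinoma cells; signal is phosphorylated S6 detected by cytoblot immunostaining with HRP secondary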
# [18] = target: NADPH oxidase 2 (Homo sapiens) (UniProt P04839); test: NOX2-dependent H2O2 signal modulators, primary screen, NOX inhibitor project, cell-based, HEK293-NOX2, PMA-stimulated, Amplex Red fluorescence (AID 1159); conditions: 45 min, higher = more signal, called active from +8 up or from −8 down; also: test concentration not given here
# [19] = target: NADPH oxidase 4 (Homo sapiens) (UniProt Q9NPH5); test: NOX4-dependent H2O2 signal modulators, primary screen, NOX inhibitor project, cell-based, HEK293-NOX4, tetracycline-induced, Amplex Red fluorescence (AID 1160); conditions: 45 min, higher = more signal, called active from +8 up or from −8 down
# [20] = target: NADPH oxidase 5 (Homo sapiens) (UniProt Q96PH1); test: NOX5-dependent H2O2 signal modulators, primary screen, NOX inhibitor project, cell-based, HEK293-NOX5, Amplex Red fluorescence (AID 1161); conditions: HEK293-NOX5, ionomycin, 45 min, higher = more signal
# NADPH oxidase 5 (Homo sapiens), sequence (Q96PH1 whole entry, looked up): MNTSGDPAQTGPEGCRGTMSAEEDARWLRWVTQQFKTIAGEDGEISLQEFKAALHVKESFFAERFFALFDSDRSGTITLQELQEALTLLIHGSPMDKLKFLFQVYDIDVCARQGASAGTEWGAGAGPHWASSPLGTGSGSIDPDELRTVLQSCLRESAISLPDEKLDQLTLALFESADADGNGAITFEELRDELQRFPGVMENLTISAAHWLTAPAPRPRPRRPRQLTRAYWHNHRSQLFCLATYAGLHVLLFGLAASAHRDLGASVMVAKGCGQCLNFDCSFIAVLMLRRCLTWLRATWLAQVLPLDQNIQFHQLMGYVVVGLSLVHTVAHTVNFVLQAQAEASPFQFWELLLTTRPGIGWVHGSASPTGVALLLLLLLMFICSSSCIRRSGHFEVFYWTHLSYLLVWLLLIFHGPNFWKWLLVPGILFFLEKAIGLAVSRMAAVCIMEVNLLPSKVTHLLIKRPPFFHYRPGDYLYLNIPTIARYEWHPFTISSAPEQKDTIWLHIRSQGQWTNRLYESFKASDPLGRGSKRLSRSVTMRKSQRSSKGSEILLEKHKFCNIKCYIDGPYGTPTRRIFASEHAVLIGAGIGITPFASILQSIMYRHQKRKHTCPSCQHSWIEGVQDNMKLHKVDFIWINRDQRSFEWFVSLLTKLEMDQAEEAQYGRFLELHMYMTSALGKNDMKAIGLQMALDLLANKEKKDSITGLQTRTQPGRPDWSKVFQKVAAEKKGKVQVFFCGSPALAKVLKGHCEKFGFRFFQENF
# NADPH oxidase 2 (Homo sapiens), sequence (P04839 whole entry, looked up): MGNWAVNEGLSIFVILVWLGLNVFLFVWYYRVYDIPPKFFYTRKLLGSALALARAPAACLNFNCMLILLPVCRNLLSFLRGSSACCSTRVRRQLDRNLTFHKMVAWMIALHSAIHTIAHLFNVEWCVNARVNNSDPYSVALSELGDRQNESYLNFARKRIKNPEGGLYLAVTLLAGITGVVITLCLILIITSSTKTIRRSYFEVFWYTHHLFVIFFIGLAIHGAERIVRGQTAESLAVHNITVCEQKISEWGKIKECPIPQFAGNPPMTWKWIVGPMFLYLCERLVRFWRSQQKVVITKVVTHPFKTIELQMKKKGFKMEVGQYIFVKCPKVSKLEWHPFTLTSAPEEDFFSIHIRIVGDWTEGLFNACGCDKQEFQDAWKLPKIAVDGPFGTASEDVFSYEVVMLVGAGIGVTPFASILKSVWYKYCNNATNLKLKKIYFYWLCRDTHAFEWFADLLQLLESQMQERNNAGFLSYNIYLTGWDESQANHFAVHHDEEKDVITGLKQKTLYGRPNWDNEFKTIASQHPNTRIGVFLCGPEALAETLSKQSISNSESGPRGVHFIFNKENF
# NADPH oxidase 4 (Homo sapiens), sequence (Q9NPH5 whole entry, looked up): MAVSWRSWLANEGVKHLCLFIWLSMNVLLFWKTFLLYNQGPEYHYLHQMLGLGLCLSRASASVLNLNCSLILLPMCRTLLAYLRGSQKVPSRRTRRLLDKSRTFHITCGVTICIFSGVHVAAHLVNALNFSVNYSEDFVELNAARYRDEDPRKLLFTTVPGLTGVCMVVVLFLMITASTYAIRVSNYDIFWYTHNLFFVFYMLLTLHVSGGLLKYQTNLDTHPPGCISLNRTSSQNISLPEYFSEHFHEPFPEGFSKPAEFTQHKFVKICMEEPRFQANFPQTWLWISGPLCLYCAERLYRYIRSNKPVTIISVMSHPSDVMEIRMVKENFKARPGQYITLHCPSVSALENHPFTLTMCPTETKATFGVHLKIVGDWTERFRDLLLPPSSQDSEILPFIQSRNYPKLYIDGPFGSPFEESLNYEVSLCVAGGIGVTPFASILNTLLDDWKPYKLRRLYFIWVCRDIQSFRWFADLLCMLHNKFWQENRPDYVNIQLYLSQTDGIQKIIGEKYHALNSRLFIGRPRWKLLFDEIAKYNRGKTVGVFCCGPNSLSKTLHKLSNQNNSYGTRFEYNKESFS
# Torsin-1A (Homo sapiens), sequence (O14656 whole entry, looked up): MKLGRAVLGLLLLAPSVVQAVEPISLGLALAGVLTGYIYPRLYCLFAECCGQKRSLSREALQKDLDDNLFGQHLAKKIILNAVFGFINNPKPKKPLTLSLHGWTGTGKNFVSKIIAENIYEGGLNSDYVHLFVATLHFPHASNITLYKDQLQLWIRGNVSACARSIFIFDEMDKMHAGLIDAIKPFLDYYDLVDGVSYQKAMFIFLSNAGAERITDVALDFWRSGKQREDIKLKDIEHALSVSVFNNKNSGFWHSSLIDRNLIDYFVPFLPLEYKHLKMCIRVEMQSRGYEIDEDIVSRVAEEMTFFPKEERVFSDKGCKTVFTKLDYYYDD
# Streptavidin (Streptomyces avidinii), sequence (P22629 whole entry, looked up): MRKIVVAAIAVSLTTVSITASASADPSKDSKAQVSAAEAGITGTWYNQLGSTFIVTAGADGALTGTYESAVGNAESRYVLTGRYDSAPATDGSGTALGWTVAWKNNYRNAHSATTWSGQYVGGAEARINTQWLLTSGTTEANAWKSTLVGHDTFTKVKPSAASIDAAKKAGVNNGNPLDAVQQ
Structure (SMILES),composite z-score [1],z-score [2],z-score [3],z-score [4],z-score [5],composite z-score [6],composite z-score [7],composite z-score (Torsin-1A (Homo sapiens) [8]),composite z-score (Torsin-1A (Homo sapiens) [9]),composite z-score [10],z-score [11],composite z-score [12],z-score [13],z-score [14],z-score [15],z-score [16],z-score [17],z-score [18],z-score [19],z-score [20]
CC(C)(C)N1C(=O)[C@H]2[C@H]3[C@H](O)[C@H](O)CC(=NNC(=O)OCc4ccccc4)[C@@H]3CC[C@H]2C1=O,-0.0841,0.633 (inactive),-0.0893 (inactive),-0.0258 (inactive),0.314 (inactive),0.171,-0.13,0.472,0.322,0.226,0.323 (inactive),-0.153,0.0391 (inactive),0.193 (inactive),-0.279 (inactive),-0.385 (inactive),-0.731,0.788 (inactive),0.739 (inactive),0.0356
COC(=O)CC=C[C@@H](C)[C@@H](C=NOC[C@@H](C)[C@H](OCc1ccccc1)C(C)C)NS(=O)(=O)c1ccc(C)cc1,-0.122,-0.7 (inactive),0.904 (inactive),2.87 (inactive),0.447 (inactive),-0.784,-0.29,0.331,0.0147,0.587,-0.795 (inactive),-0.0011,2.91 (inactive),0.988 (inactive),1.2 (inactive),0.808 (inactive),-0.222,0.787 (inactive),-0.183 (inactive),-1.19
CCOC(=O)CCN1C(=O)[C@H]2[C@H]3[C@H](O)[C@H](O)CC(=NNC(=O)OCC)[C@H]3CC[C@H]2C1=O,-0.034,-1.63 (inactive),1.25 (inactive),-0.202 (inactive),0.531 (inactive),-0.58,-0.24,0.0668,0.204,1.1,-0.793 (inactive),-0.0611,3.88 (inactive),0.635 (inactive),1 (inactive),1.07 (inactive),-0.242,0.415 (inactive),-0.702 (inactive),-4.72
COc1ccc(O[C@H]2C=C[C@@H](c3ccccc3)O[C@@H]2COC(=O)NCc2cccc3ccccc23)cc1,-0.092,-1.55 (inactive),0.928 (inactive),0.745 (inactive),1.56 (inactive),0.493,-0.218,0.0485,0.225,0.401,-0.286 (inactive),-0.0046,2.71 (inactive),0.896 (inactive),-0.119 (inactive),0.515 (inactive),-0.553,0.5 (inactive),-0.0581 (inactive),-0.406
CC(CCC(=O)OC[C@H]1O[C@H](C#Cc2ccccc2)C=C[C@@H]1Oc1ccc(C)cc1)=NOC(C)CN1CCCc2nc(C)c(C)cc21 (stereo not given in full),0.0127,-0.386 (inactive),0.0692 (inactive),0.336 (inactive),0.51 (inactive),0.727,-0.0259,0.313,-0.0361,0.298,-0.651 (inactive),0.106,5.4 (inactive),0.859 (inactive),0.785 (inactive),0.735 (inactive),-0.624,-0.866 (inactive),-0.435 (inactive),-0.297
CN1CCc2nc(-c3ccccc3)c(-c3ccccc3)cc2C1,0.0321,0.55 (inactive),0.99 (inactive),1.65 (inactive),0.0655 (inactive),0.0666,-0.176,0.214,0.539,0.464,0.67 (inactive),-0.0748,0.296 (inactive),-0.0787 (inactive),0.406 (inactive),-0.021 (inactive),-0.76,-0.512 (inactive),-0.0205 (inactive),-0.409
CCOC(=O)[C@H](CC(C)C)NC(=O)CCC1CC(OC(=O)NCCc2ccc(F)cc2)CC2(CCCC(COC(=O)NCc3cccc4ccccc34)O2)O1 (stereo not given in full),-0.165,-0.731 (inactive),-0.596 (inactive),-0.889 (inactive),1.01 (inactive),1.57,-0.131,-0.169,0.184,0.601,-0.14 (inactive),-0.147,15.2 (active),3.27 (inactive),-1.34 (inactive),0.344 (inactive),0.927,0.135 (inactive),0.378 (inactive),-0.0307
CC(CCN1CCCCc2nc(C)c(C)cc21)=NO[C@@H](C)c1cc(-c2c(C)cc(C)cc2C)no1,-0.525,-3.04 (inactive),-0.425 (inactive),1.9 (inactive),1.02 (inactive),-1.23,-0.211,-1.18,-0.956,-0.235,0.393 (inactive),-0.196,3 (inactive),0.49 (inactive),1.54 (inactive),0.588 (inactive),0.13,-1.79 (inactive),-0.125 (inactive),-2.5
CC(C)CON=C1C[C@@H](O)[C@@H](O)[C@@H]2[C@@H]3C(=O)N([C@@H](C)c4ccccc4)C(=O)[C@@H]3CC[C@@H]12,-0.0932,-0.192 (inactive),0.374 (inactive),0.149 (inactive),-0.776 (inactive),0.0337,-0.0791,-0.0344,0.118,-0.104,-0.196 (inactive),-0.0155,0.694 (inactive),0.63 (inactive),0.181 (inactive),0.281 (inactive),-0.691,-1.96 (inactive),0.799 (inactive),-0.519
CO[C@H]1COC(=O)CCC[C@H](C)[C@H](OC)COC(=O)CC=C[C@@H]1C,-0.225,-1.15 (inactive),-0.339 (inactive),-1.29 (inactive),-0.46 (inactive),0.116,-0.154,1.78,1.64,1.79,0.928 (inactive),-0.0626,-0.972 (inactive),-1.26 (inactive),0.232 (inactive),-1.45 (inactive),1.18,-0.0777 (inactive),0.862 (inactive),0.381
CCN1C(=O)[C@H]2[C@H]3[C@H](O)[C@H](O)CC(=NOCC(C)C)[C@H]3CC[C@H]2C1=O,-0.0772,0.306 (inactive),0.138 (inactive),-0.202 (inactive),0.13 (inactive),0.342,-0.0774,-0.284,0.303,0.599,0.552 (inactive),-0.0658,-0.135 (inactive),-0.0288 (inactive),-0.369 (inactive),-0.433 (inactive),-0.812,-5.92 (inactive),0.358 (inactive),-0.231
CC(=O)OC[C@H]1O[C@@H](ON=C(C)CCC(=O)OC[C@H]2O[C@H](C#Cc3ccccc3)C=C[C@@H]2Oc2ccc(C)cc2)[C@H](OC(C)=O)[C@@H](OC(C)=O)[C@@H]1OC(C)=O,0.428,-1.1 (inactive),-0.238 (inactive),2.19 (inactive),0.725 (inactive),0.29,-0.082,0.513,0.461,1.19,-0.446 (inactive),-0.265,2.56 (inactive),1.11 (inactive),0.63 (inactive),0.612 (inactive),-0.635,1.04 (inactive),1.2 (inactive),1.38
CC(C)[C@@H](OCc1ccccc1)[C@H](C)C=NO[C@@H](C)c1cn([C@H](CO)Cc2ccccc2)nn1,-0.0307,-0.927 (inactive),0.496 (inactive),0.843 (inactive),-0.0785 (inactive),-0.0202,-0.107,0.752,0.441,0.26,0.502 (inactive),0.086,1.82 (inactive),-0.246 (inactive),-0.038 (inactive),0.245 (inactive),-0.78,-1.07 (inactive),-0.046 (inactive),-0.543
C=CC[C@@H]1C=C[C@H](ON=CC[C@@H]2C=C[C@H](OC(C)=O)[C@@H](COC(C)=O)O2)[C@@H](CO)O1,0.521,0.0101 (inactive),-0.325 (inactive),-1.21 (inactive),-0.66 (inactive),1.54,0.113,-0.161,0.259,0.925,0.4 (inactive),0.455,0.551 (inactive),0.538 (inactive),-0.0293 (inactive),0.393 (inactive),0.166,-0.893 (inactive),0.319 (inactive),1.03
CO[C@@H]1C=CCC(=O)N[C@@H](C)C(=O)OC[C@@H](OC)[C@H](C)C=CCC(=O)OC[C@H]1C,0.552,-0.0206 (inactive),0.457 (inactive),0.876 (inactive),-0.384 (inactive),-0.477,-0.157,2.58,2.21,2.06,0.0083 (inactive),-0.149,-0.0896 (inactive),0.233 (inactive),0.442 (inactive),0.205 (inactive),0.15,-0.27 (inactive),0.0964 (inactive),-0.367
CC(C)CON=C1C[C@@H](O)[C@@H](O)[C@@H]2[C@@H]3C(=O)N(Cc4ccc5c(c4)OCO5)C(=O)[C@@H]3CC[C@@H]12,0.199,-0.415 (inactive),-0.488 (inactive),0.241 (inactive),0.384 (inactive),0.289,-0.0645,-0.515,0.203,0.108,-0.0395 (inactive),-0.28,7.64 (inactive),0.859 (inactive),-0.0127 (inactive),0.548 (inactive),-0.333,-0.569 (inactive),0.409 (inactive),0.443
